# Screening results (PubChem)
# PMK inhibit: blocks S. pneumoniae phosphomevalonate kinase; purified PMK, PK/LDH-coupled NADH absorbance 340 nm; inhibition, % at 10 µM; hit rate 0.49% among 65,000; AID 539;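 active means top-ranked compounds by inhibition in the single 10 µM screen, taking a fixed number of the strongest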;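 further: 0% = full reaction with DMSO carrier and 100% = background rate without enzyme reaction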
# NADH enzymes: inhibition of NAD/NADH coupling enzymes, library profiling | coupled PK/LDH NADH assays, four targets | IC50, µM (highest dose often 10 µM), for inactives: at the highest dose inhibition | hit rate 0.02% among 65,000 | AID 774;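 active means single-dose screening hits from any of four coupled enzyme assays that gave an IC50 when retested across doses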;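 further: the DPM-DC format reads NADH fluorescence rather than 340 nm absorbance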
# Spn MK inh: blocks S. pneumoniae mevalonate kinase; purified MK, PK/LDH-coupled NADH absorbance 340 nm; inhibition, % at 10 µM; hit rate 0.48% among 65,000; AID 555;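 active means ranked among the strongest by inhibition in the single 10 µM screen, a fixed top-ranked set picked for dose follow-up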
# Fluor 339 460: intrinsic fluorescence of library compounds, ex339/em460 – biochemical, MLSMR library, data from DPM-DC assay, artefact control, profiling panel. compound autofluorescence, ex339/em460 nm, NADH buffer; hits give high values; 1 = no-compound wells, NADH background. fluorescence fold increase at 10 µM. hit rate 5.5% among 65,000;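 active means at 10 µM, mean starting fluorescence two-fold or more over control wells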;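 further: signal is the first read of a kinetic run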
# DPM-DC inhibit: inhibitors of Streptococcus pneumoniae diphosphomevalonate decarboxylase; purified DPM-DC, PK/LDH coupled NADH fluorescence; calls only at 10 µM; hit rate 0.49% among 65,000; AID 556;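 active means the 320 compounds with the highest percent inhibition in the single-dose primary screen, excluding strongly autofluorescent ones, cut at about 32% in these data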;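 further: kinetic rate of NADH fluorescence loss reporting ADP formed by the decarboxylase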
# Abs 340nm: compound absorbs light at 340 nm; compound absorbance at 340 nm, fold over control; fold change at 10 µM; 65,000 tested, under 10 active;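 active means at 10 µM dose, initial 340 nm absorbance at least 2 fold that of control wells; inactive means change under 2 fold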;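 further: initial absorbance extrapolated from kinetic A340 decline of NADH oxidation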
# * = called active by the depositor; i = inactive; . = not tested or not shown; + = active, no number; [ ] = dose if it differs, or a comment. Most compounds without a hit are left out; they make up all but 6.8% or so of the library.
SMILES,PMK inhibit,NADH enzymes,Spn MK inh,Fluor 339 460,DPM-DC inhibit,Abs 340nm
N#Cc1nc(-c2cccs2)oc1NCc1ccc(Cl)cc1,9,4%,12,3*,.,1
O=C(c1ccc(COc2c(F)c(F)cc(F)c2F)o1)N1CCN(c2ccc(Cl)cc2)CC1,5,4%,6,1.1,i,1
COc1ccccc1OCc1nc(C#N)c(N2CCC(C(N)=O)CC2)o1,9,5%,7,1.1,i,1
N#Cc1nc(-c2cccs2)oc1NCCCN1CCOCC1,0,5%,9,2.3*,.,1.1
Cc1cc(=O)oc2cc(OC(C)C(=O)N3CCCc4ccccc43)ccc12 (centres undefined),0,2%,0,1.7,i,1.1
OCCNc1nc(N2CCN(Cc3ccccc3)CC2)nc2ccccc12,15,12%,7,2*,i,1
COc1ccc(CNC(=O)c2cnn3c(C(F)F)cc(C)nc23)cc1OC,12,6%,5,1.1,i,1.1
O=C(NCc1ccccc1F)C1CCCN(C(=O)NC2CCCCC2)C1 (centres undefined),7,3%,2,1.1,i,1
CC(C)C(=O)Nc1nnc(-c2ccccc2)o1,13,12%,17,1.1,i,1.1
Cc1ccc(-c2cc(C(F)(F)F)n3ncc(C(=O)N4CCN(C)CC4)c3n2)cc1,0,6%,0,1.7,i,1.1
CCOc1ccc(-c2nc(CSc3nncs3)cs2)cc1OC,2,3%,7,1.2,i,1.1
CCCCN(C)Cc1c(C)[nH]c2ccc(OCC)cc2c1=O,0,1%,2,2.1*,.,1.1
Nc1ccc2oc(-c3cccc(Br)c3)nc2c1,1,5%,9,2*,.,1.1
Cc1cc(C)c(C#N)c(N2CCCC(C(N)=O)C2)n1 (centres undefined),9,6%,2,4.1*,.,1
CC(C)CC(=O)Nc1ccc2oc(-c3cccnc3)nc2c1,0,4%,8,2.2*,.,1.1
CCOC(=O)N1CCC2(CC1)C(C#N)=C(N)Oc1c2c(C)nn1-c1cccc(Cl)c1,3,2%,2,1.1,i,1
c1ccc2c(c1)OCC(c1nnc3sc(-c4ccc5c(c4)OCO5)nn13)O2 (centres undefined),10,6%,0,2.6*,i,1
c1ccc(-n2nnnc2SCc2cn3cccnc3n2)cc1,13,7%,0,5*,.,1
O=C(Nc1ccc(Cl)cc1)Nc1ccccc1C(=O)NCc1ccco1,2,7%,4,2.1*,i,1.1
OCCCCNc1cccc2ccccc12,10,9%,8,3.7*,.,0.99
CC(C)Oc1ccc(C2/C(=C(/O)c3ccc(F)cc3)C(=O)C(=O)N2CCCN(C)C)cc1 (centres undefined),8,9%,17,1,i,1
CCOC(=O)C1=C(C)NC2=C(C(=O)CCC2)C1c1cccnc1 (centres undefined),8,10%,11,2.1*,.,1.1
Cc1nc(NCc2ccco2)c2c3c(sc2n1)CCC3,1,2%,4,1.1,i,1
CCSc1nnc([C@H](C)NC(=O)OC(C)(C)C)o1,11,5%,4,1.1,i,1
O=C(O)c1c(-c2ccccc2)c2oc3ccccc3c2[nH]c1=O,12,21%,17,3.6*,+,1.1
SMILES,PMK inhibit,NADH enzymes,Spn MK inh,Fluor 339 460,DPM-DC inhibit,Abs 340nm
CCOc1cc(N2CCOCC2)c(OCC)cc1NC(=O)Cc1ccc(OC)c(OC)c1,26*,10%,5,1,i,0.99
CCn1cc(C(=O)NCc2ccco2)c(=O)c2cc(F)c(N3CCN(C(=O)c4ccco4)CC3)cc21,10,4%,3,2.4*,+[fluoresces],1
CCOC(=O)N1CCN(c2c(-c3ccc(C)cc3)c(=O)c2=O)CC1,17,8%,6,1.1,i,1.1
O=C(O)c1cc2n(n1)C(C(F)(F)F)CC(c1ccco1)N2 (centres undefined),2,2%,3,1.1,i,1.1
CC(=O)Nc1ccc(S(=O)(=O)N(Cc2ccco2)CC2CCCO2)cc1 (centres undefined),7,4%,6,1.1,i,1
O=c1[nH]c(CSc2nnc(-c3ccncc3)n2Cc2ccco2)nc2ccccc12,15,7%,4,1.1,i,0.99
CC(=O)c1cccc(S(=O)(=O)N2CCN(c3nc4cc(C)cc(C)c4cc3C#N)CC2)c1,0,0%,1,2.2*,i,1.1
CCOC(=O)N1CCN(c2c(-c3ccccc3)c3cc(Cl)ccc3[nH]c2=O)CC1,1,6%,3,2.5*,i,1.1
COc1ccc(CC(=O)N(Cc2cc3cc(OC)ccc3[nH]c2=O)C(C)C)cc1,8,11%,7,2.6*,i,1.1
CCOC(=O)c1cc2c(=O)n3cccc(C)c3nc2n(Cc2cccnc2)c1=N,0,3%,6,2.2*,.,1
CC(=O)COc1ccc2c3c(c(=O)oc2c1C)CCCCC3,3,5%,7,3.8*,.,1.2
CN(C)CCCNc1oc(-c2ccccc2)nc1C#N,5,5%,4,2.1*,.,1.1
CCOC(=O)c1ccc(-c2c(C(=O)OCC)oc3cc(O)c(CC)cc3c2=O)o1,11,4%,10,1,i,1
CCn1c(=O)c2cc(C(=O)NCCN3CCOCC3)sc2c2ccccc21,3,3%,3,2.1*,.,1.1
Cc1ccccc1NC(=O)C1CCCN1C(=O)NC1CCCCC1 (centres undefined),5,2%,0,1.1,i,1
C=CCn1c(=N)c(C(=O)NCCCOC)cc2c(=O)n3cc(C)ccc3nc21,9,5%,0,3.8*,.,1
CCCCc1ccc(NC(=O)COCC)cc1,0,1%,6,1,i,0.99
CCC1(C)Cc2c(sc3c2c(=O)n(C)c2nnc(SCC(=O)c4ccc(Cl)cc4)n32)CO1 (centres undefined),0,0%,0,1.1,i,1.1
Cc1ccc(-c2nnc(-c3ccc(NC(=O)c4ccco4)cc3)o2)cc1,11,13%,0,3*,i,1.1
CCOC(=O)c1oc2ccccc2c1NC(=O)c1ccc(S(=O)(=O)N2CCCC2)cc1,14,7%,7,2.5*,i,1
CCCCN1C(=O)c2ccc(C(=O)Nc3c(N)n(CCCC)c(=O)n(C)c3=O)cc2C1=O,0,3%,6,1.1,i,1
CCn1cc(C(=O)NCCc2ccccc2)c(=O)c2cc(F)c(N3CCN(C)CC3)cc21,4,4%,0,1.6,i,1
COc1cc2ccccc2cc1C(=O)OCC(=O)N1CCOCC1,13,7%,0,5.1*,.,1
